Experimental data from PubChem BioAssay (NCATS).
Inconclusive results are not listed. Calls of active or inactive are those of the source. Unless noted, the call rests on the fitted dose curve; in most records, active means well fitted curve in the direction sought with a large enough effect; inconclusive means small, poorly fitted or top-dose-only effect, or another doubt; inactive means no such curve, though single readings can be large; an effect the other way counts as inactive or inconclusive.

Assays:
[1] = target: Aldehyde dehydrogenase, mitochondrial (Homo sapiens) (UniProt P05091); assay: qHTS for Inhibitors of the Aldehyde Dehydrogenase Family (ALDH2) Confirmatory screens (AID 2061303; active means well fitted inhibition curve with a large enough effect; title and protocol of this record describe different tests; further: nearly all actives have a fitted effect of over 45% in size; further: potency means the concentration at half of the fitted maximal effect)
[2] = qHTS for Inhibitors of the Aldehyde Dehydrogenase Family (ALDH1A2, ALDH1A3, ALDH2, ALDH3A1) (AID 2061307); further: nearly all actives have a fitted effect of over 50% in size; on Potency: test system not described further here; potency means the concentration at half of the fitted maximal effect
[3] = target: Retinaldehyde dehydrogenase 3 (Homo sapiens) (UniProt P47895); assay: qHTS for Inhibitors of the Aldehyde Dehydrogenase Family (ALDH1A3) Confirmatory screens (AID 2061311); further: nearly all actives have a fitted effect of over 60% in size; further: potency means the concentration at half of the fitted maximal effect
[4] = target: Retinaldehyde dehydrogenase 3 (Homo sapiens) (UniProt P47895); assay: qHTS for Inhibitors of the Aldehyde Dehydrogenase Family (ALDH1A3) Validation screen (AID 2061312); further: on the % scale 0 is the no-effect control and ±100 the full control effect; nearly all actives have a fitted effect of over 45% in size
[5] = target: Retinal dehydrogenase 2 (Homo sapiens) (UniProt O94788); assay: qHTS for Inhibitors of the Aldehyde Dehydrogenase Family (ALDH1A2) Confirmation screens (AID 2061314); further: nearly all actives have a fitted effect of over 65% in size; further: potency means the concentration at half of the fitted maximal effect
[6] = target: Retinaldehyde dehydrogenase 3 (Homo sapiens) (UniProt P47895); assay: qHTS for Inhibitors of the Aldehyde Dehydrogenase Family (ALDH1A3) Primary screen (AID 2061315);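 further: plate controls were DMSO vehicle for no effect and reference inhibitor for full effect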
[7] = target: Aldehyde dehydrogenase 1A1 (Homo sapiens) (UniProt P00352); assay: qHTS for Inhibitors of the Aldehyde Dehydrogenase Family (ALDH1A1) Confirmatory screens (AID 2061316); further: nearly all actives have a fitted effect of over 65% in size
[8] = BET inhibitor-based combinations targeting novel dependencies in MECOM-rearranged (r) AML: HNT-34 cell line (AID 2202234);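 further: plate controls were vehicle wells for no effect and cell-free wells for full effect; nearly all actives have a fitted effect of over 35% in size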
Procedure, shortened: (§1)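 Cells at 500/well were exposed for 48 hr to MIPE v5.0 drugs as 11-point dose curves. Viability was read by CellTiter-Glo luminescence and normalized to DMSO and empty-well controls. Activity was expressed as AUC and per-cell-line Z-AUC.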

[9] = target: Aldehyde dehydrogenase, mitochondrial (Homo sapiens) (UniProt P05091); assay: qHTS for Inhibitors of the Aldehyde Dehydrogenase Family (ALDH2) Primary screen (AID 2061308);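 further: plate controls were vehicle for no effect and reference inhibitor for full effect; nearly all actives have a fitted effect of over 55% in size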
[10] = BET inhibitor-based combinations targeting novel dependencies in MECOM-rearranged (r) AML: SET-2 cell line (AID 2202231); details: SET-2 AML cells viability, CellTiter-Glo luminescence, 48 h; viability: stronger effect = lower value, series mostly up to about 46 µM;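 further: plate controls were DMSO treated cells for no effect and wells without cells for full effect; nearly all actives have a fitted effect of over 35% in size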
Procedure, shortened: (§2)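 AML cell lines seeded at 500 cells/well, treated with 11-point dose curves for 48 h. Viability by CellTiter-Glo luminescence, normalised to DMSO and empty wells; activity expressed as AUC and per-cell-line Z-transformed AUC.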

[11] = BET inhibitor-based combinations targeting novel dependencies in MECOM-rearranged (r) AML: OCI-AML3 cell line (AID 2202232); details: Potency: OCI-AML3 viability;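 further: series mostly up to about 46 µM; plate controls were DMSO vehicle wells for no effect and wells without cells for full effect; nearly all actives have a fitted effect of over 35% in size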
Procedure, shortened: as §2

[12] = BET inhibitor-based combinations targeting novel dependencies in MECOM-rearranged (r) AML: MV-4-11 cell line (AID 2202233); further: potency means the concentration at half of the fitted maximal effect; nearly all actives have a fitted effect of over 45% in size
Procedure, shortened: as §1

[13] = BET inhibitor-based combinations targeting novel dependencies in MECOM-rearranged (r) AML: UCSD-AML1 cell line (AID 2202235);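 further: series mostly up to about 46 µM; plate controls were DMSO vehicle wells for no effect and blank wells for full effect; nearly all actives have a fitted effect of over 40% in size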
Procedure, shortened: as §1

[14] = BET inhibitor-based combinations targeting novel dependencies in MECOM-rearranged (r) AML: AML-191 cell line (AID 2202236;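 further: plate controls were vehicle wells for no effect and wells without cells for full effect; nearly all actives have a fitted effect of over 35% in size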)
Procedure, shortened: as §2

[15] = BET inhibitor-based combinations targeting novel dependencies in MECOM-rearranged (r) AML: AML-194 cell line (AID 2202237;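 further: plate controls were vehicle wells for no effect and wells without cells for full effect; nearly all actives have a fitted effect of over 40% in size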)
Procedure, shortened: as §2

CN[C@@H]1[C@H](O[C@H]2[C@H](O[C@@H]3[C@@H](O)[C@H](O)[C@@H](N=C(N)N)[C@H](O)[C@H]3N=C(N)N)O[C@@H](C)[C@]2(O)C=O)O[C@@H](CO)[C@H](O)[C@H]1O
inactive: Potency [1] | Potency [2] | Potency [3] | Potency [4] | Potency [5] | Potency [6] | Potency [7] | Potency [8]

Cc1cc(N[S+](=O)([O-])c2cc3c(cc2Cl)NC(=O)CO3)ccc1Cl
inactive: Potency [1] | Potency [2] | Potency [9] | Potency [6] | Potency [7]

CN1CCN(c2cccc(Nc3nn4c(=O)c5ccc(F)cc5nc4s3)c2)CC1
inactive: Potency [1] | Potency [2] | Potency [9] | Potency [6]

CC1CCN(c2ccc(CNC(=O)CC3CCOCC3)cc2)CC1
inactive: Potency [1] | Potency [2]
active: Potency [3] 10 µM

CCOc1ccc(-c2nc(CSCC(=O)N3CCN(c4cccc(C(F)(F)F)c4)CC3)c(C)o2)cc1
active: Potency [1] 8.91 µM | Potency [2] 7.94 µM | Potency [3] 2 µM

Cc1ccc(C(=O)N2CCC(CCC(=O)N3CCCCC3)CC2)cc1
inactive: Potency [1] | Potency [2] | Potency [3] | Potency [5]

Cc1ccc(-c2ccc(C=O)cc2)c(C)c1
active: Potency [1] 4.7 µM | Potency [2] 15.8 µM | Potency [3] 0.355 µM | Potency [5] 12.6 µM

COc1cccc(Nc2nc(C#N)nc(NC3CCCC3)n2)c1
active: Potency [2] 10.1 µM
inactive: Potency [1] | Potency [9] | Potency [6] | Potency [7]

Cc1ccc(NC(=O)CN2C(=O)N/C(=C\c3cccn3-c3ccc(P(=O)(O)O)cc3)C2=O)cc1
inactive: Potency [1] | Potency [2] | Potency [9] | Potency [6] | Potency [7]

COc1ccc(-n2cnc3cc(C(=O)N4CCCCC4)ccc32)cc1
active: Potency [12] 18.6 µM
inactive: Potency [1] | Potency [2] | Potency [9] | Potency [6] | Potency [7] | viability [10] 112% | Potency [11] | Potency [8] | Potency [13] | Potency [14] | Potency [15]
